This note sets out measurements from PubChem BioAssay (NCI).

Some test systems named below: SR leukemia; RPMI-8226 leukemia; OVCAR-8 ovarian; OVCAR-5 ovarian; OVCAR-4 ovarian; SK-OV-3 ovarian; IGROV1 ovarian; OVCAR-3 ovarian; HS 578T breast; NCI/ADR-RES ovarian; T-47D breast; BT-549 breast; MDA-MB-435 melanoma; SW-620 colon; MCF7 breast; HCT-116 colon; KM12 colon; HCC-2998 colon.
Common to all, as to assay: NCI-60 one-dose screen, 48 h (100 = growth as untreated, 0 = no growth, -100 = all killed)
Holding throughout (details): 10 µM

The panel holds about 83,000 compounds, 20% with a hit somewhere; the sample as a whole holds those more often.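 Percent growth is the endpoint: 0 to 100 indicates growth inhibition (40 means 60% inhibition), 0 means no net growth, and negative values indicate cell death.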 A number with no mark means an inactive call. Activity calls are given as the source filed them. The calls were made as follows: active = growth percent below 10; inactive = the rest.

As to `COc1cc(-c2cc(/C=C/C(C)=O)[nH]n2)cc(OC)c1OC`, the growth in the test with SR leukemia is 4.57% (active); with RPMI-8226 leukemia, 22.8%; with OVCAR-8 ovarian, 73.5%; in the test with OVCAR-5 ovarian, 94.5%; in the test with OVCAR-4 ovarian it was 70.8%; in the test with SK-OV-3 ovarian, 109%. Moreover, the growth is 73.8% with IGROV1 ovarian; 85.2% in the test with OVCAR-3 ovarian; 91.8% in the test on HS 578T breast; 80.7% with NCI/ADR-RES ovarian; 32.2% with T-47D breast; 71.7% in the test with BT-549 breast. Besides, the growth in the test on MDA-MB-435 melanoma was 61.8%; in the test with SW-620 colon, 74.3%; in the test with MCF7 breast, 41%; with HCT-116 colon it was 39%; with KM12 colon it was 72%.

Turning to `COc1ccc(-c2cc(/C=C3\C(=O)Nc4cc(Cl)ccc43)[nH]n2)cc1`, the growth was 19.3% in the test on SR leukemia; 19.7% with RPMI-8226 leukemia; 48.1% in the test on OVCAR-8 ovarian; 69.4% in the test on OVCAR-5 ovarian; 64.1% in the test on OVCAR-4 ovarian; 28.8% in the test on SK-OV-3 ovarian. The growth in the test on IGROV1 ovarian was 42.6%; in the test with OVCAR-3 ovarian, -3% (active); in the test on HS 578T breast it was -4.18% (active); in the test on NCI/ADR-RES ovarian, 9.42% (active); in the test on T-47D breast it was 47.8%; with BT-549 breast, 63.5%. Also, the growth in the test on MDA-MB-435 melanoma is -36.7% (active); in the test on SW-620 colon, 19.9%; in the test with MCF7 breast it was 11.7%; in the test with HCT-116 colon, 26.2%; in the test with HCC-2998 colon, 56.7%; with KM12 colon it was 19.2%.

As to `COc1ccc(CSc2nc3cc(OC)c(OC)cc3c(=O)n2-c2ccc(OC)cc2OC)cc1`, the growth in the test on SR leukemia is 59.5%; with RPMI-8226 leukemia, 63.7%; with OVCAR-8 ovarian it was 89.2%; with OVCAR-5 ovarian, 102%; in the test on OVCAR-4 ovarian it was 83.2%; in the test on SK-OV-3 ovarian, 114%. Also, the growth with IGROV1 ovarian was 86.1%; with OVCAR-3 ovarian, 92.1%; in the test with HS 578T breast it was 86.7%; with NCI/ADR-RES ovarian, 79.5%; in the test with T-47D breast, 75.6%; in the test with BT-549 breast it was 93.9%. Besides, the growth in the test on MDA-MB-435 melanoma is 62%; in the test with SW-620 colon it was 90.3%; with MCF7 breast it was 83.1%; with HCT-116 colon it was 62.9%; in the test with KM12 colon, 78.1%.

Take `CC1(C)CC(OCCCC[P+](c2ccccc2)(c2ccccc2)c2ccccc2)CC(C)(C)N1O`: the growth with SR leukemia is 11.7%; in the test on RPMI-8226 leukemia, -73.5% (active); in the test on OVCAR-8 ovarian it was 6.29% (active); with OVCAR-5 ovarian, 18.2%; in the test on OVCAR-4 ovarian, 21.5%; in the test with SK-OV-3 ovarian, -13.4% (active). In addition, the growth with IGROV1 ovarian is -21% (active); in the test on OVCAR-3 ovarian it was -46.1% (active); in the test on HS 578T breast, -10.5% (active); in the test on NCI/ADR-RES ovarian it was 55.2%; in the test on T-47D breast, -2.14% (active); in the test on BT-549 breast it was 17.3%. In addition, the growth is -57.9% (active) in the test with MDA-MB-435 melanoma; 2.74% (active) in the test on SW-620 colon; -1.61% (active) with MCF7 breast; 12.4% in the test with HCT-116 colon; -51.6% (active) with KM12 colon.

Regarding `O=C(O)c1ccccc1C(=O)c1cccc2c(F)cccc12`, the growth with SR leukemia was 115%; with RPMI-8226 leukemia, 104%; with OVCAR-8 ovarian, 99%; in the test on OVCAR-5 ovarian, 110%; in the test with OVCAR-4 ovarian, 98.4%; in the test with SK-OV-3 ovarian it was 109%. The growth in the test with IGROV1 ovarian was 113%; with OVCAR-3 ovarian, 117%; in the test on HS 578T breast it was 126%; with NCI/ADR-RES ovarian, 104%; with T-47D breast, 94.5%; in the test with BT-549 breast, 103%. Moreover, the growth is 112% in the test on MDA-MB-435 melanoma; 106% in the test with SW-620 colon; 93.5% in the test on MCF7 breast; 103% in the test with HCT-116 colon; 105% with HCC-2998 colon; 111% in the test on KM12 colon.

For the molecule `O=C(OCc1ncc(-c2ccc(C(F)(F)F)cc2)c(NC2CCCCCC2)n1)c1c(F)c(F)c(F)c(F)c1F`, the growth with SR leukemia is 39.4%; with RPMI-8226 leukemia, -6.54% (active); in the test with OVCAR-8 ovarian, 44.1%; with OVCAR-5 ovarian, 88.3%; in the test on OVCAR-4 ovarian, 49.4%; in the test with SK-OV-3 ovarian, 91.8%. Besides, the growth is 63.7% with IGROV1 ovarian; 29.8% with OVCAR-3 ovarian; 65.3% in the test with HS 578T breast; 96.3% in the test with NCI/ADR-RES ovarian; 28.3% in the test with T-47D breast; 67.8% in the test on BT-549 breast. Also, the growth was 57.3% in the test with MDA-MB-435 melanoma; 64.5% in the test on SW-620 colon; 51% in the test on MCF7 breast; 52.6% with HCT-116 colon; 84.2% in the test on HCC-2998 colon; 45.6% in the test on KM12 colon.

`Cc1ccc(-n2c(-c3cc4c([nH]c5ccccc54)c(-c4cccc(O)c4)n3)n[nH]c2=S)cc1`: the growth in the test on SR leukemia was -21.8% (active); in the test with RPMI-8226 leukemia it was -14.1% (active); in the test with OVCAR-8 ovarian, 0.787% (active); with OVCAR-5 ovarian, 50.1%; with OVCAR-4 ovarian it was 26.4%; in the test on SK-OV-3 ovarian it was -14.5% (active). Besides, the growth is -3.48% (active) with IGROV1 ovarian; -36.1% (active) with OVCAR-3 ovarian; 23.4% in the test with HS 578T breast; 61.7% in the test with NCI/ADR-RES ovarian; 20.4% in the test with T-47D breast; -35.7% (active) with BT-549 breast. The growth in the test with MDA-MB-435 melanoma is 1.24% (active); in the test with SW-620 colon, 10.5%; in the test on MCF7 breast it was 2.88% (active); in the test on HCT-116 colon it was 3.29% (active); with KM12 colon, 5% (active).

For the molecule `O=S(=O)(O)C1(O)CCCCC1`, the growth with SR leukemia was 83.1%; in the test on RPMI-8226 leukemia it was 81.5%; in the test with OVCAR-8 ovarian, 79.3%; in the test with OVCAR-5 ovarian, 90.5%; in the test with OVCAR-4 ovarian it was 79.1%; in the test with SK-OV-3 ovarian, 94.9%. In addition, the growth with IGROV1 ovarian was 65.9%; in the test on OVCAR-3 ovarian it was 103%; with HS 578T breast it was 104%; in the test on NCI/ADR-RES ovarian, 95.4%; in the test on T-47D breast it was 85.7%; in the test with BT-549 breast it was 112%. The growth in the test on MDA-MB-435 melanoma is 89.2%; in the test on SW-620 colon, 81.5%; in the test on MCF7 breast, 78%; in the test with HCT-116 colon, 50.9%; in the test with HCC-2998 colon it was 110%; in the test on KM12 colon, 82.9%.
